Experiment [1] is described as follows: NCI Yeast Anticancer Drug Screen. Data for the rad50 strain (AID 155).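 Further: 0% = growth of vehicle-only cultures of the same strain.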 As to conditions: S. cerevisiae rad50 strain growth inhibition, active compounds read high. The method in brief:
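Cells are treated with compound, grown, and their growth is then scored against vehicle-only cultures of the same repair-deficient yeast strain.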

Experiment [2] is described as follows: NCI Yeast Anticancer Drug Screen. Data for the mec2-1 strain (AID 157). The following applies: S. cerevisiae mec2-1 strain, active compounds read high. In a few lines: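 Using mec2-1 yeast: add compound, measure growth, express inhibition versus vehicle-treated cultures.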
A short description of experiment [3]: NCI Yeast Anticancer Drug Screen. Data for the sgs1 mgt1 strain (AID 161).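 Further: 0% = growth of cultures given vehicle only.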 As to conditions: S. cerevisiae sgs1 mgt1 strain, active compounds read high. The method in brief:
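Growth of a repair-deficient yeast mutant was monitored after compound treatment and expressed as inhibition relative to vehicle-treated cultures.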

The nature of experiment [4]: NCI Yeast Anticancer Drug Screen. Data for the cln2 rad14 strain (AID 165).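 Further: 0% = growth equal to vehicle treated cultures.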 The following applies: S. cerevisiae cln2 rad14 strain, active compounds read high. In a few lines:
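Yeast strain cln2 rad14, bearing defects in cell cycle control and DNA repair, serves as the test system; values reflect growth inhibition compared with vehicle.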

The nature of experiment [5]: NCI Yeast Anticancer Drug Screen. Data for the bub3 strain (AID 167). The following applies: S. cerevisiae bub3 mutant strain, active compounds read high. In a few lines:
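Part of a panel of yeast mutants defective in DNA damage repair or cell cycle regulation. Each strain is grown with compound, and inhibition is calculated relative to solvent-treated cultures.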

Experiment [6] is described as follows: NCI Yeast Anticancer Drug Screen. Data for the mlh1 rad18 strain (AID 175). The following applies: S. cerevisiae mlh1 rad18 strain growth inhibition, active compounds read high. In a few lines: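 Steps: expose repair-defective yeast to compound; measure growth; express inhibition against vehicle-treated controls.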
[7] abbreviates: at 5.0 µM (retest, dose inferred, filed as 0.5).
Setting [8] is: at 50.0 µM (retest, dose inferred, filed as 5.0).

This is part of a sample that, as a whole, favours compounds with a hit. Of some 79,000 tested, about 15% had one in any assay. A number with no mark means an inactive call. The source made the active and inactive calls. No stated cut-off is given here; in the data, active means growth inhibition above about 70%; inactive means the rest.

10 molecules from PubChem BioAssay (NCI) can be followed below.

Turning to `C[C@@]12C(=O)OC(=O)[C@]1(C)[C@H]1CC[C@@H]2O1`, the growth inhibition in experiment [1] (setting [7]) is 96% (active); in experiment [1] (setting [8]), 98% (active); in experiment [1] (at 50.0 µM), 93.2% (active); in experiment [2] (setting [7]), 94% (active); in experiment [2] (setting [8]) it was 99% (active); in experiment [2] (at 50.0 µM) it was 94.2% (active). Further, the growth inhibition in experiment [3] (setting [7]) is 97% (active); in experiment [3] (setting [8]), 97% (active); in experiment [3] (at 50.0 µM), 93.3% (active); in experiment [4] (setting [7]), 78% (active); in experiment [4] (setting [8]), 98% (active); in experiment [4] (at 50.0 µM), 91.8% (active). Besides, the growth inhibition in experiment [5] (setting [7]) is 70% (active); in experiment [5] (setting [8]), 99% (active); in experiment [5] (at 50.0 µM) it was 92.8% (active); in experiment [6] (setting [7]), 96% (active); in experiment [6] (setting [8]), 98% (active); in experiment [6] (at 50.0 µM) it was 92.5% (active).
As to `Cc1ccc(/C=C2\CN(C)CC3=C2NC(=S)NC3c2ccc(C)cc2)cc1` (stereo not drawn), the growth inhibition in experiment [1] (setting [7]) is 31%; in experiment [1] (setting [8]), 40%; in experiment [1] (at 50.0 µM), 30.2%; in experiment [2] (setting [7]), 18%; in experiment [2] (setting [8]), 54%; in experiment [2] (at 50.0 µM), 4.2%. Moreover, the growth inhibition in experiment [3] (setting [7]) is -31%; in experiment [3] (setting [8]), 21%; in experiment [3] (at 50.0 µM), 30.6%; in experiment [4] (setting [7]), 18%; in experiment [4] (setting [8]) it was 33%; in experiment [4] (at 50.0 µM), 16.7%. Besides, the growth inhibition in experiment [5] (setting [7]) is -10%; in experiment [5] (setting [8]), 44%; in experiment [5] (at 50.0 µM), 20.1%; in experiment [6] (setting [7]), 26%; in experiment [6] (setting [8]), 48%; in experiment [6] (at 50.0 µM), 58.3%.
As for `c1ccc2c(c1)[nH]c1cc3ccncc3cc12`, the growth inhibition in experiment [1] (setting [7]) was -45%; in experiment [1] (setting [8]), 90% (active); in experiment [1] (at 50.0 µM), 79.3% (active); in experiment [2] (setting [7]), -30%; in experiment [2] (setting [8]), 29%; in experiment [2] (at 50.0 µM) it was 46.9%. In addition, the growth inhibition was -24% in experiment [3] (setting [7]); 52% in experiment [3] (setting [8]); 45.6% in experiment [3] (at 50.0 µM); -13% in experiment [4] (setting [7]); 42% in experiment [4] (setting [8]); 34.7% in experiment [4] (at 50.0 µM). The growth inhibition in experiment [5] (setting [7]) was -49%; in experiment [5] (setting [8]), 51%; in experiment [5] (at 50.0 µM), 34.5%.
In the case of `CCCCNCCCCCCCCCCCl`, the growth inhibition in experiment [1] (setting [7]) was 47%; in experiment [1] (setting [8]) it was 98% (active); in experiment [1] (at 50.0 µM), 99% (active); in experiment [2] (setting [7]), 65%; in experiment [2] (setting [8]) it was 99% (active); in experiment [2] (at 50.0 µM), 96.5% (active). Moreover, the growth inhibition in experiment [3] (setting [7]) is 79% (active); in experiment [3] (setting [8]), 99% (active); in experiment [3] (at 50.0 µM), 98.8% (active); in experiment [4] (setting [7]) it was 60%; in experiment [4] (setting [8]), 98% (active); in experiment [4] (at 50.0 µM), 64.8%. For the same molecule, the growth inhibition in experiment [5] (setting [7]) is 56%; in experiment [5] (setting [8]), 99% (active); in experiment [5] (at 50.0 µM), 97.2% (active).
`CCOC(=O)C(C(=O)OCC)C1(c2ccccc2)OC(=O)c2ccccc21` (stereo not drawn): the growth inhibition is 0% in experiment [1] (setting [7]); 13% in experiment [1] (setting [8]); 0.55% in experiment [1] (at 50.0 µM); 13% in experiment [2] (setting [7]); 27% in experiment [2] (setting [8]); 5.3% in experiment [2] (at 50.0 µM). Further, the growth inhibition was -1% in experiment [3] (setting [7]); 21% in experiment [3] (setting [8]); 52.9% in experiment [3] (at 50.0 µM); -1% in experiment [4] (setting [7]); 17% in experiment [4] (setting [8]); 19.1% in experiment [4] (at 50.0 µM). The growth inhibition in experiment [5] (setting [7]) is -7%; in experiment [5] (setting [8]), -6%; in experiment [5] (at 50.0 µM) it was 8.8%; in experiment [6] (setting [7]), -4%; in experiment [6] (setting [8]), 5%; in experiment [6] (at 50.0 µM), -8.55%.
In the case of `CCOC(=O)/C=C(\C)OCC`, the growth inhibition in experiment [1] (setting [7]) is -5%; in experiment [1] (setting [8]), 25%; in experiment [1] (at 50.0 µM) it was 16.3%; in experiment [2] (setting [7]), -3%; in experiment [2] (setting [8]), 2%; in experiment [2] (at 50.0 µM), 6.1%. Further, the growth inhibition is -4% in experiment [3] (setting [7]); 3% in experiment [3] (setting [8]); 7.25% in experiment [3] (at 50.0 µM); -1% in experiment [4] (setting [7]); 4% in experiment [4] (setting [8]); 76% (active) in experiment [4] (at 50.0 µM). In addition, the growth inhibition in experiment [5] (setting [7]) is -5%; in experiment [5] (setting [8]) it was -4%; in experiment [5] (at 50.0 µM), 38.9%; in experiment [6] (setting [7]), -5%; in experiment [6] (setting [8]), 7%; in experiment [6] (at 50.0 µM), 10.4%.
As for `O=C(O)C1C(C(=O)O)C23CC2(C(=O)O)C2(C(=O)O)CCC3=C3CCCC312` (stereo not drawn), the growth inhibition in experiment [1] (setting [7]) is 3%; in experiment [1] (setting [8]), 100% (active); in experiment [1] (at 50.0 µM), 51.3%; in experiment [2] (setting [7]) it was -1%; in experiment [2] (setting [8]), 99% (active); in experiment [2] (at 50.0 µM) it was 55%. Also, the growth inhibition in experiment [3] (setting [7]) is -7%; in experiment [3] (setting [8]), 100% (active); in experiment [3] (at 50.0 µM), 47.8%; in experiment [4] (setting [7]), -21%; in experiment [4] (setting [8]), 99% (active); in experiment [4] (at 50.0 µM), 19.4%. Also, the figures for the growth inhibition in experiment [5] (setting [7]), in experiment [5] (setting [8]) and in experiment [5] (at 50.0 µM) were 5%, 99% (active) and 85.3% (active), respectively.
With `O=C(O/N=C1/CCC/C1=C\c1ccccc1)c1ccccc1`, the growth inhibition in experiment [1] (setting [7]) is 33%; in experiment [1] (setting [8]), 97% (active); in experiment [1] (at 50.0 µM), 96.5% (active); in experiment [2] (setting [7]) it was 46%; in experiment [2] (setting [8]), 99% (active); in experiment [2] (at 50.0 µM), 98.2% (active). Further, the growth inhibition in experiment [3] (setting [7]) was 78% (active); in experiment [3] (setting [8]) it was 99% (active); in experiment [3] (at 50.0 µM), 98.8% (active); in experiment [4] (setting [7]), 25%; in experiment [4] (setting [8]) it was 98% (active); in experiment [4] (at 50.0 µM) it was 97% (active). Besides, the growth inhibition in experiment [5] (setting [7]) was 15%; in experiment [5] (setting [8]) it was 99% (active); in experiment [5] (at 50.0 µM) it was 96.3% (active).
For `CC(=O)OCC(=O)[C@@]1(O)[C@H](C)C[C@H]2[C@@H]3C=C(C)C4=Cc5c(cnn5-c5ccccc5)C[C@]4(C)[C@@]3(F)[C@@H](O)C[C@@]21C`, the growth inhibition was 0% in experiment [1] (setting [7]); 81% (active) in experiment [1] (setting [8]); 82.4% (active) in experiment [1] (at 50.0 µM); 0% in experiment [2] (setting [7]); 36% in experiment [2] (setting [8]); 69.5% in experiment [2] (at 50.0 µM). Also, the growth inhibition in experiment [3] (setting [7]) is 35%; in experiment [3] (setting [8]) it was 91% (active); in experiment [3] (at 50.0 µM), 83.2% (active); in experiment [4] (setting [7]), 19%; in experiment [4] (setting [8]), 88% (active); in experiment [4] (at 50.0 µM), 73.4% (active). In addition, the growth inhibition in experiment [5] (setting [7]) was -1%; in experiment [5] (setting [8]) it was 79% (active); in experiment [5] (at 50.0 µM) it was 24.1%; in experiment [6] (setting [7]) it was 46%; in experiment [6] (setting [8]), 87% (active); in experiment [6] (at 50.0 µM), 87.7% (active).
Turning to `COc1c2occc2c(OC)c2c(C)c(C(=O)OCCN3CCOCC3)oc12`, the growth inhibition in experiment [1] (setting [7]) is -1%; in experiment [1] (setting [8]) it was 31%; in experiment [1] (at 50.0 µM) it was 64%; in experiment [2] (setting [7]), -3%; in experiment [2] (setting [8]) it was 5%; in experiment [2] (at 50.0 µM), 50.3%. Further, the growth inhibition is -4% in experiment [3] (setting [7]); 43% in experiment [3] (setting [8]); 28.1% in experiment [3] (at 50.0 µM); -4% in experiment [4] (setting [7]); 2% in experiment [4] (setting [8]); 19.4% in experiment [4] (at 50.0 µM). Besides, the growth inhibition is 1% in experiment [5] (setting [7]); 56% in experiment [5] (setting [8]); 58.1% in experiment [5] (at 50.0 µM); -5% in experiment [6] (setting [7]); 54% in experiment [6] (setting [8]); 66.2% in experiment [6] (at 50.0 µM).
